Assay outcomes (PubChem)
This is a sample that favours compounds with a hit; in the whole collection about 22% have one here.
Cycloheximide cs – counter-screen hit for Shiga toxin inhibitors, cycloheximide. cell reporter, cycloheximide protein synthesis inhibition counterscreen. max response, %. 300,000 compounds, 12% hits. AID 2314; in the data active = max response mostly above about 13%, no sharp cut-off; inactive = mostly below about 14%; note: read at 38.3 µM for the half of the compounds with a filed dose; 0% is about no effect
Pf growth 48h – inhibits P. falciparum growth in the first generation, 48 h. P. falciparum luciferase growth in erythrocytes, 48 h. Potency, µM (highest dose often 28.7 µM), for inactives: at the top dose activity change, negative = inhibition, hits mostly inhibitors. 310,000 compounds, 5.9% hits; note: potency is the fitted concentration of half-maximal effect; % is set by controls: 0 for no effect and ±100 for the full control effect
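Parasite viability was followed by luminescence of a genomically integrated firefly luciferase. Cultures held 0.1% parasitemia at 2% hematocrit (final), incubated under 5% CO2 at 37 C.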
Pf growth 96h – P. falciparum growth inhibition at 96 hour, primary screen for plastid delayed-death inhibitors | P. falciparum luciferase reporter growth, 96 h | Potency, µM (top dose mostly 28.7 µM), for inactives: at the top dose activity change, negative = inhibition, actives largely listed as inhibitors | 320,000 compounds, 6.9% hits; note: potency is the fitted concentration of half-maximal effect; % is set by controls: 0 for no effect and ±100 for the full control effect
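Delayed-death screen, second-generation endpoint: infected erythrocytes, 2% hematocrit, 0.05% parasitemia final; 96 hours at 37 C, 5% CO2; luciferase detection reagent; luminescence decrease equals reduced growth.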
LmPK inh – blocks Leishmania mexicana pyruvate kinase activity | Q27686 | AID 1721 | Potency, µM (top dose mostly 57.5 µM), for the others: top-dose activity change, negative = inhibition, most hits filed as inhibitors | 290,000 compounds, 0.37% hits | purified LmPK, Kinase-Glo ATP luminescence, 1 h; note: potency is the fitted concentration of half-maximal effect; % is set by controls: 0 for no effect and ±100 for the full control effect
Target sequence (Q27686 whole entry, looked up): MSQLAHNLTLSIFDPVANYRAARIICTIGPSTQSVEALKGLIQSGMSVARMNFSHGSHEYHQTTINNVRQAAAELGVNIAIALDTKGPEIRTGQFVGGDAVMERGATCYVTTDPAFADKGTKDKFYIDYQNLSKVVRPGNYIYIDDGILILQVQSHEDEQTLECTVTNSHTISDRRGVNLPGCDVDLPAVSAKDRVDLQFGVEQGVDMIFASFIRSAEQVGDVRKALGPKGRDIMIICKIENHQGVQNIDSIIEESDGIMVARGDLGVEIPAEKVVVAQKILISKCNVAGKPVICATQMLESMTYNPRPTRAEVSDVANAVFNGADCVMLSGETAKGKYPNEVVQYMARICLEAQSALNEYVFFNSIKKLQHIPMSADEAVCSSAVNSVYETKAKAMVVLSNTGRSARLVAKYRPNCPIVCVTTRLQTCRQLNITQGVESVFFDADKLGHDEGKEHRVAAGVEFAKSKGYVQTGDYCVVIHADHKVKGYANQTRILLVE
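Kinase-Glo luminescence read after 1 h RT reaction of 0.1 nM LmPK with 0.5 mM PEP and 0.1 mM ADP. Activity scaled between uninhibited and enzyme-free controls.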
Shiga inhibitor – Shiga toxin inhibition. Vero cells, Shiga toxin protein synthesis inhibition reporter. AID 2315. 290,000 compounds, 9.2% hits. inhibition, % at 38.7 µM; in the data active = inhibition mostly above about 28%, no sharp cut-off; inactive = mostly below about 43%; note: 0% is about no effect
* = called active by the depositor; i = inactive; ? = inconclusive; . = not tested or not shown. Unless noted, calls come from the whole dose curve; as a rule, active = well fitted inhibition curve with a large enough effect; inconclusive = small, poorly fitted or top-dose-only effect, or another doubt; inactive = no such curve, though single readings can be large or run the other way.

SMILES	Cycloheximide cs	Pf growth 48h	Pf growth 96h	LmPK inh	Shiga inhibitor
COc1ccc2c(Cl)c(C(=O)NCC3CCCO3)sc2c1Cl (centres undefined)	20*	-1%	-8%	1%	23
COCCC(=O)N1CCC(Oc2ccc(C(=O)N3CCCCC3CCO)cc2)CC1 (centres undefined)	17	-21%	4.7µM*	1%	11
CCOC(=O)Cc1csc(NC(=O)COc2ccc(OC)cc2)n1	-3	.	-22%	3%	21
CCOc1ccccc1OC(=O)CN1C(=O)c2ccccc2C1=O	-2	7%	-22%	1%	.
COc1ccc(C(=O)N/C(=C\c2ccccc2)C(=O)Nc2ccc(C(=O)NCC(=O)O)cc2)cc1	14	?	?	-1%	.
CCc1nn(CC(=O)NCCCc2ccccc2)c(=O)c2cc3cc(F)ccc3n12	10	1%	?	-1%	-2
Oc1ccc(-c2csc(Nc3ccccn3)n2)c(O)c1	34*	261%	22%	2%	131*
CCCCN(CC)CCNC(=O)C1c2cc(OC)c(OC)cc2C(=O)N2CCc3ccccc3C12 (centres undefined)	-5	?	10µM*	-5%	-8
CC1CCCCN1C(=O)CSc1ccc(-c2ccc(F)cc2)nn1 (centres undefined)	19*	4%	?	5%	41
CC(=O)c1cc2c(cc1NC(=O)c1ccco1)OCCO2	10	2%	?	0%	15
Cc1ccc2c(c1)c1c3n2CCN(C(=O)CCl)C3CCC1 (centres undefined)	9.8*	?	?	0%	24
COc1cc(C2N=C(c3ccccc3)NO2)cc(Br)c1O (centres undefined)	10*	15%	34%	1%	19
Cc1scc(C(=O)N/N=C/c2ccc(Cl)s2)c1C	47*	106%	30%	1%	50*
O=c1[nH]cnc2scc(-c3ccccc3)c12	-2	2.6µM*	-20%	-3%	-6
COc1ccc(C(=O)NC(=O)COC(=O)c2ccc3ncsc3c2)cc1	32*	23%	60%	1%	35*
COc1ccc(CNc2nc(S(=O)(=O)c3ccccc3)c(Cl)s2)cc1OC	-2	-13%	?	8%	-9
CCCC/C=C1\CCc2c([nH]c3ccccc23)C1=O	32*	52%	2%	0%	57*
CC1CCN(C(=O)C2CCN(S(=O)(=O)c3cc(Cl)ccc3Cl)CC2)CC1	-1	2%	?	3%	11
CCOc1ccc(/C=N/NC(=O)c2ccoc2C)cc1OC	79*	-14%	?	-23%	77*
COc1ccc(CN(C)c2ncnc3sccc23)c(OC)c1OC	-2	13µM*	?	0%	-3
CN1CCN(c2ccc([N+](=O)[O-])c(Sc3ccccn3)c2)CC1	-2	?	0.29µM*	-1%	14
Cc1noc(C)c1COC(=O)CCCc1c[nH]c2ccccc12	-3	12µM*	?	3%	-6
Oc1cc(NCc2ccc(F)cc2)cc2cccnc12	.	2.6µM*	1.9µM*	.	.
Cc1ccc(-c2nnc(N3CCN(c4ccccn4)CC3)c3ccccc23)cc1	-2	13µM*	-9%	0%	-6
CN(C)C(=S)SCCn1c(N)nc(N(C)C)nc1=O	1	-12%	-4%	3%	8
SMILES	Cycloheximide cs	Pf growth 48h	Pf growth 96h	LmPK inh	Shiga inhibitor
CC(C)Sc1nc2c(cnn2-c2ccccc2)c(=O)[nH]1	-1	2%	40%	-2%	-4
COc1ccc(Br)cc1C(=O)Nc1cc(C)cc(C)c1	-4	-13%	?	3%	-8
Cc1ccc(C(=O)NC(Cc2c[nH]c3ccccc23)C(=O)O)cc1 (centres undefined)	-1	11%	.	-4%	-8
CCCC(C)NC(=O)COc1ccc(Sc2ccc(OCC(=O)NC(C)CCC)cc2)cc1 (centres undefined)	-1	7.4µM*	?	1%	-5
CN1CCN(c2ccc([N+](=O)[O-])c(-n3nc(-c4ccccc4)c4ccccc4c3=O)c2)CC1	2	?	8.3µM*	4%	-18
Cc1c(OC(C)C(=O)NCC2CCC(C(=O)O)CC2)ccc2c3c(c(=O)oc12)CCCC3 (centres undefined)	-5	-9%	?	4%	-12
Cc1ccc(-c2cc(=O)c3ccccc3[nH]2)cc1	29*	?	?	5%	112*
CCCCc1ccc(-c2nc(-c3ccncc3)no2)cc1	39*	218%	23%	-10%	73*
O=C(COC(=O)c1ccc2ncsc2c1)NC(=O)c1ccccc1	10	17%	25%	0%	-14
O=Cc1ccc(OCc2nnsc2Cl)cc1	13	?	-7%	0%	1
CC(=O)c1ccc2c(c1)C1C(Cl)C(Sc3ccccc3[N+](=O)[O-])CC1C(c1ccccc1[N+](=O)[O-])N2 (centres undefined)	4	2.3µM*	?	-1%	8
CCOc1ccc(/C=N/NC(=O)c2csc(C)c2C)c(OCC)c1	18	3%	1%	2%	47
O=C(Nc1ccc(C(F)(F)F)cc1)C1CCN(S(=O)(=O)c2ccc(N3CCCC3=O)cc2)CC1	-1	?	?	3%	-6
CCOC(=O)c1c(C)oc2c1c(C=NCC1CCCO1)c(O)c1ccccc12 (centres undefined)	-3	?	-6%	1%	-11
C[C@H](NC(=O)Nc1cccc(Br)c1)C(=O)O	-1	18%	33%	-1%	25
CN(C)c1cc(N/N=C\c2ccccc2)nc(N(C)C)n1	-2	?	-4%	5%	8
O=C(COC(=O)c1cccnc1)Nc1ccccc1	-4	?	?	3%	-4
Cc1cc(Br)c(NC(=O)CN2CC=C(c3ccccc3)CC2)c(Br)c1	15	-10%	?	7%	34
O=C(N/N=C/c1ccccc1Cl)c1cccc(F)c1	78*	123%	74%	?	97*
Cc1ccc(-n2c(C3CC3c3ccc(Cl)cc3)n[nH]c2=S)cc1 (centres undefined)	-6	.	9.3µM*	7.9µM*	-16
COc1ccc(CCNC(=O)[C@H](C)N2C(=O)N3CCc4c([nH]c5ccccc45)[C@@]3(C)C2=O)cc1	-2	?	?	1%	-3
CN(C)c1ccc(-c2nn3c(-c4ccccc4Cl)nnc3s2)cc1	-2	?	.	-4%	-5
